Out of some 410,000 compounds screened, about 5,000 (1.2%) were called active. A call without a number means that no potency is given here. About 13% were inconclusive and are not listed. The call rests on the fitted dose curve; in most records, active means well fitted inhibition curve with a large enough effect; inconclusive means small, poorly fitted or top-dose-only effect; inactive means no such curve, though single readings can be large or run the other way. For the sample, actives were picked, then their nearest neighbours and some compounds at random.
Experiment: qHTS for Inhibitors of TGF-b; further: nearly all actives have a fitted effect of over 65% in size
Details: HepG2 CAGA-GFP TGF-b/SMAD3 reporter, GFP fluorescence, 18 h, TGF-beta stimulated, 500 pg/mL final; series mostly up to 46.1 µM
Summary of the method: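 GFP signal (ex488/em500-530) from TGF-beta-stimulated HEPG2 CAGA-GFP cells, 500 pg/mL final, 18 h at 37 degrees C in DMEM plus 1% FBS, normalized to unstimulated and DMSO-stimulated controls.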
Potency means the concentration at half of the fitted maximal effect.

SMILES | Potency
CCOc1ccc(NC(=O)c2c(NC(=O)Cc3ccccc3)sc3c2CCC(C)C3)cc1 (stereo unspecified) | inactive
CC1(C)CC(=O)C=C(NCCCNC2CCCCC2)C1 | inactive
CCCn1c(C(C)Nc2nc(-c3ccc(C)cc3)cs2)nc2cc(Cl)c(N3CCCCC3)cc21 (stereo unspecified) | inactive
O=C(NNC(=O)C(O)c1ccccc1)NC1CCCCC1 (stereo unspecified) | inactive
COc1ccc(S(=O)(=O)c2c(Nc3cccc(Cl)c3)sc(C(=O)c3ccccc3)c2N)cc1 | inactive
CCN1CCN(c2ccc(/C=C/c3ccnc4ccccc34)cc2)CC1 | inactive
O=C(CSc1c2c(nc3ccc(Cl)cc13)CCCC2)NCc1ccco1 | inactive
Cc1ccc(-c2cnc(C3CC3)o2)cc1S(=O)(=O)Nc1cccc(C)c1C | inactive
N=C1C(c2nc3ccccc3[nH]2)=C(O)CN1NC(=O)c1c[nH]c2ccccc12 | inactive
CCOC(=O)c1ccc(NC(=O)CC2C(=O)N(c3cccc(OC)c3)C(=O)N2C2CCCCC2)cc1 (stereo unspecified) | inactive
O=[N+]([O-])c1ccc(C=Nc2ccc(Cl)cc2Cl)s1 | 10 µM (active)
O=C(Nc1ccccc1C(F)(F)F)c1nc(S(=O)(=O)Cc2ccccc2F)ncc1Cl | 3.16 µM (active)
O=C(CC1Oc2ccc(Cl)cc2NC1=O)NCc1ccccc1 (stereo unspecified) | inactive
O=C1NC[C@@H](Cc2ccc(O)cc2)N(CCc2cccc(F)c2)C1=O | inactive
CC(=O)c1ccc(NC(=O)CSc2nnc(NC(=O)Nc3ccccc3)s2)cc1 | inactive
COc1cc(-c2c(-c3ccc4c(c3)OCO4)noc2C)ccc1F | inactive
Cc1ccc(C)c(N2CCN(S(=O)(=O)c3ccc4c(c3)C(C(C)C)C(=O)N4)CC2)c1 (stereo unspecified) | 15.8 µM (active)
Cc1ccc(C)c(N2CCN(c3ccc4cc(S(=O)(=O)N5CCC(C)CC5)ccc4n3)CC2)c1 | inactive
CCOc1ccc(NC(=O)c2c(NC(=O)Cc3ccccc3)sc3c2CCCCC3)cc1 | inactive
O=C(CSc1nc2nccnc2c(=O)n1CCc1c[nH]c2ccccc12)Nc1ccccc1F | inactive
Cc1ccc(-n2c(SCC(=O)N/N=C/C=C/c3ccccc3[N+](=O)[O-])nc3ccccc3c2=O)cc1 | inactive
Cc1ccc(CNC(=O)CSc2c(C)cnc3c2c(=O)n(C)c(=O)n3C)cc1 | inactive
OC(CBr)CN1CCCCC1 (stereo unspecified) | inactive
CC(C)N(C(=O)[C@H]1C[C@H](CC(=O)NC(C)(C)C)C(=O)N2CCc3c([nH]c4ccc(Cl)cc34)[C@]12C)C(C)C | 11.2 µM (active)

SMILES | Potency
Cc1cccc(CN2Cc3cccc4c3[C@H](C=CC4)CC2=S)c1 | inactive
O=C(CC1C(=O)N(c2ccccc2)C(=O)N1CCc1cccs1)Nc1ccc(F)cc1 (stereo unspecified) | inactive
Cc1ccc(S(=O)(=O)/N=C(\N)c2ccc(F)cc2)cc1 | inactive
Cc1ccc(C(=O)Nc2ccc(OCc3cc(=O)n4c(C)csc4n3)cc2)cc1 | inactive
COc1ccccc1N1CCN(/N=C\C(Br)=C\c2ccccc2)CC1 | inactive
Cc1ccc(NC(=O)CN2C(=O)CC(C)Sc3ccccc32)c(C)c1 (stereo unspecified) | inactive
Cc1nc2c(OCc3ccc(Cl)cc3Cl)cccn2c1N(C)CC1CC1 | 11.2 µM (active)
COc1c(O)ccc2c1CN1CCc3cc4c(cc3C1C2)OCO4 (stereo unspecified) | 14.1 µM (active)
COc1cccc(CNc2nccn(-c3ccc(OC)c(OC)c3)c2=O)c1 | inactive
CCn1c(=O)cc(OCC(=O)Nc2cc(Cl)c(OC)cc2OC)c2ccccc21 | inactive
C[C@@H](NC(=O)OC(C)(C)C)c1nnc(S(=O)(=O)Cc2ccccc2)o1 | 14.1 µM (active)
CC(Sc1oc(-c2ccco2)nc1S(=O)(=O)c1ccc(Br)cc1)c1ccccc1 (stereo unspecified) | inactive
Cc1cn(C)c(CC(=O)NCc2ccc(Cl)cc2)c1C(=O)O | inactive
COc1ccccc1C(=O)Nc1ccc(Nc2ccccc2)cc1 | inactive
CSc1n[nH]c(-c2ccco2)n1 | inactive
COC(=O)c1ccc2nc(C3CCCCC3)c(Cc3cccc(F)c3)n2c1 | inactive
O=C(NC(c1ccc(Cl)cc1)c1cnccn1)C1CCN(Cc2ccc(Cl)cc2)CC1 (stereo unspecified) | inactive
CCOC(=O)Nc1ccc2c(c1)N(C(=O)CN1CCN3CCCC3C1)c1ccccc1CC2 (stereo unspecified) | inactive
O=S(=O)(NCc1ccccc1Br)c1ccccc1Br | inactive
CCOC(=O)c1cnc2c(C)cc(Cl)cc2c1NCCc1ccc(OC)c(OC)c1 | inactive
Cc1cccc(NC(=S)NCCN(C2CCCCC2)C2CCCC2)c1 | 17.8 µM (active)
CN(N=O)c1ccc(C=C2c3ccccc3-c3ccccc32)cc1 | inactive
COc1ccc(CCNC(=O)CN(c2ccccc2)S(C)(=O)=O)cc1OC | inactive
Cc1ccc2c(=O)cc(C(=O)Nc3sc4c(c3C(=O)NCc3cccnc3)CCCC4)oc2c1 | inactive

SMILES | Potency
Cc1ccc(CN2CC(N3CCC(Cc4ccccc4)CC3)CS2(=O)=O)cc1 (stereo unspecified) | 14.1 µM (active)
Cc1ccc(Nc2ccccc2N)cc1 | inactive
Cc1ccc2nc(-c3ccccc3)c(CC3CCCCC3)n2c1 | inactive
COc1ccc(-c2nnc(SCC(=O)Nc3ccc(C(C)C)cc3)nc2-c2ccc(OC)c(OC)c2)cc1OC | inactive
O=C1NC[C@H](Cc2ccc(O)cc2)N(C[C@H]2CCCN2C[C@H](Cc2ccccc2)N2C[C@H](Cc3ccccc3)N(CCc3ccccc3)C(=O)C2=O)C1=O | inactive
Cc1ccc(C)c(NC(CC(=O)c2ccccc2)C(=O)OCC(=O)c2cccs2)c1 (stereo unspecified) | inactive
CN(C)c1ccc(/C=N\Nc2ccc([N+](=O)[O-])cc2[N+](=O)[O-])cc1Cl | inactive
Cc1ccccc1Cn1c2ccccc2c2cnn(CC(=O)NCc3ccco3)c(=O)c21 | inactive
CC1(C)Cc2ccccc2-c2c[nH]c(=O)n21 | inactive
Cc1cccc(OCCSc2nc3ccccc3n2CC(=O)N2CCCCC2)c1C | 12.6 µM (active)
Cc1ccc([N+](=O)[O-])cc1S(=O)(=O)N1CCCN(C)CC1 | inactive
Cc1ccc(-n2nc(C)c3c(C)cc(=O)n(CC(=O)Nc4ccc(C(C)C)cc4)c32)cc1 | inactive
COc1ccc(-c2nc(C)c(CCNC(=O)c3ccc(C(F)(F)F)cc3)s2)cc1OC | inactive
O=C(Nc1cccc(NC(=O)c2ccccc2[N+](=O)[O-])c1)c1ccccc1Cl | inactive
Oc1c(CN2CCCC2)cc(COCc2ccccc2)c2cccnc12 | 4.47 µM (active)
COc1ccc(OC)c(CNC(=O)c2c3c(nc4ccccc24)C(=O)N(C2CCCCC2)C3)c1 | inactive
CCCCSc1ncnc2c1sc1nc(N3CCOCC3)c3c(c12)CCCC3 | inactive
CCOC(=O)c1c(C)[nH]c(CCC(=O)NCCCN2CCN(c3cc(C)ccc3C)CC2)c1C | inactive
CCOC(=O)C1=CC[C@@H](c2ccccc2)N(S(=O)(=O)c2ccc(C)cc2)[C@H]1c1cccc(OC)c1 | inactive
Cn1c(=O)c2sccc2n2c(CCC(=O)NCc3ccccc3Cl)nnc12 | inactive
CCOC(=O)Nc1ccc2c(c1)N(C(=O)CCN1CCN(CCO)CC1)c1ccccc1CC2 | inactive
CC(=O)Nc1ccc2nc(SCCOc3cc(C)cc(C)c3)sc2c1 | inactive
COC(=O)COc1cccc2c(=O)n(CC(=O)NCc3ccccc3)ccc12 | 8.91 µM (active)
CCOc1ccccc1NC(=O)Cn1c(=O)n(Cc2ccccc2)c(=O)c2c(C)c(C(=O)N(C)C)sc21 | inactive

SMILES | Potency
COC(=O)c1ccc(NC(=O)CSc2n[nH]c(-c3ccccc3)n2)cc1 | inactive
O=C(COC(=O)c1ccc([N+](=O)[O-])o1)NC12CC3CC(CC(C3)C1)C2 | inactive
Fc1cccc(Cc2c(-c3ccc(Cl)cc3)nc3ccc(Cl)cn23)c1 | inactive
CCOC(=O)Nc1ccc2c(c1)N(C(=O)CCCl)c1ccccc1[S@]2=O | 7.08 µM (active)
C[N+]1(CC(=O)c2cccs2)CCOCC1 | inactive
COc1cc(OC)c(NC(=O)Cc2ccc(-n3c(C)nc4cccnc43)cc2)cc1Cl | inactive
Cc1cccc(N2CCN(C(=O)c3oc(=O)c4ccccc4c3-c3ccccc3)CC2)c1C | inactive
Cc1cc(C)n(-c2nc(C(F)(F)F)nc3ccccc23)n1 | inactive
Cc1ccccc1CNC(=O)c1ccc(NC(=O)N2CCCCc3ccccc32)cc1 | inactive
Cc1ccc2cccc([N+](=O)[O-])c2n1 | inactive
CCOC(=O)c1c(S(=O)(=O)Nc2cccc(Cl)c2)c(C)n(C)c1C | inactive
COc1ccccc1-n1nnnc1S(=O)(=O)Cc1ccc(Cl)cc1 | 7.08 µM (active)
COc1ccc(CS(=O)/C(Cl)=C(/Cl)C(=O)Nc2ccc(OC)nc2)cc1 (stereo unspecified) | 3.16 µM (active)
COc1ccc(OC)c(C2C3=C(N=c4s/c(=C\c5cccc(O)c5)c(=O)n42)c2ccccc2CC3)c1 (stereo unspecified) | 15.8 µM (active)
COc1ccccc1CNC(=O)c1ccc(-n2c(C)cc3c2CCCC3)cc1 | inactive
SCc1nc2ccc(Cl)cc2[nH]1 | inactive
COc1ccc(OC)c(NC(=O)C2CCN(S(=O)(=O)c3ccc(C)cc3)CC2)c1 | inactive
CCOC(=O)c1ccc(NC(=O)c2c(NCc3cccs3)sc3c2CCCC3)cc1 | inactive
COc1ccc(CNS(=O)(=O)c2ccc(-c3cnc(C4CC4)o3)cc2)cc1 | inactive
CC1(C(=O)Nc2cccc3c2CCCC3)CCN1C(=O)C1(c2ccccc2)CC1 (stereo unspecified) | inactive
COc1ccc(OCCCn2c(C)nc3cc(C)c(C)cc32)cc1 | inactive
Oc1c(C(c2ccccn2)N2CCOCC2)ccc2cccnc12 (stereo unspecified) | 3.98 µM (active)
CC(C)CNc1ncnc2c1nnn2C | inactive
Cc1ccc(C2C=C(c3ccc(Cl)cc3)Nc3nc(NC(=O)CCC(=O)O)nn32)cc1 (stereo unspecified) | inactive

From PubChem BioAssay AID588855 (National Center for Advancing Translational Sciences (NCATS), 2011)
